Assay [1] deals with Acetylcholinesterase (Homo sapiens) (UniProt P22303). The assay is described as follows: Acetylcholinesterase (AChE) small molecule antagonists: fluorescence cell-based qHTS assay (AID 1347398; calls by dose curve; note: nearly all actives have a fitted effect of over 50% in size). The note with it: Potency: AChE activity. The essentials:
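SH-SY5Y, 2,000 cells/well, attached overnight; cmpd 30 min 37 C; acetylthiocholine/Thiolite Green cocktail 40 min RT; fluorescence Ex/Em 490/520 nm.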
(In general: qHTS replaces the single test concentration by a dilution series.)

Assay [2] has the same target. Kind of assay: Acetylcholinesterase (AChE) small molecule antagonists: enzyme-based qHTS assay with human liver microsomes (AID 1347399; calls by dose curve; note: nearly all actives have a fitted effect of over 60% in size). As to conditions: Potency: qHTS inhibition. The essentials: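 Recombinant human AChE (50 mU/mL in the enzyme mix) and human liver microsomes (0.25 mg/mL final) were preincubated with compound and NADPH (0.25 mg/mL final) for 30 min at 37 C. Acetylthiocholine/DTNB was then added; thiocholine was read colorimetrically after 10 min at room temperature.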

Assay [3] addresses Cytochrome P450 2C19 (Homo sapiens) (UniProt P33261). The assay is described as follows: Cytochrome P450 Family 2 Subfamily C Member 19 (CYP2C19) small molecule antagonists: luciferase reporter qHTS assay (AID 1671197). Note: nearly all actives have a fitted effect of over 65% in size. Note: potency is the fitted concentration of half-maximal effect. An outline of the steps: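 Enzyme-substrate mix with proluciferin substrate (P450-Glo CYP2C19 system) preincubated with compounds 10 min at room temperature; NADPH regeneration solution added, 37C for 1 h; detection reagent stops reaction, luminescence read after 20 min. Ketoconazole positive control.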

Assay [4] addresses Cytochrome P450 2C9 (Homo sapiens) (UniProt P11712). The assay is described as follows: Cytochrome P450 Family 2 Subfamily C Member 9 (CYP2C9) small molecule antagonists: luciferase reporter qHTS assay (AID 1671198). Note: nearly all actives have a fitted effect of over 50% in size. Note: potency is the fitted concentration of half-maximal effect. An outline of the steps:
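P450-Glo proluciferin substrate with CYP2C9 enzyme; 10 min RT preincubation, then NADPH regeneration 1 h at 37C; luciferin detection reagent 20 min RT, luminescence in relative luminescence units.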
Background: Reporter assays use an easily measured gene product as a stand-in for the process of interest.

Assay [5] concerns the target Cytochrome P450 1A2 (Homo sapiens) (UniProt P05177). The assay is described as follows: Cytochrome P450 Family 1 Subfamily A Member 2 (CYP1A2) small molecule antagonists: luciferase reporter qHTS assay (AID 1671199). Note: nearly all actives have a fitted effect of over 50% in size. Note: potency is the fitted concentration of half-maximal effect. An outline of the steps:
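Steps: enzyme-substrate mix dispensed; test compounds and furafylline control pinned in; 10 min room temperature; NADPH regeneration solution added, 1 h; reaction stopped with luciferin detection reagent; luminescence read after 20 min.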

For assay [6], the target named is Voltage-gated inwardly rectifying potassium channel KCNH2 (Homo sapiens) (UniProt Q12809). Kind of assay: Human Ether-a-go-go-Related Gene (hERG) channel small molecule antagonists: fluorescence cell-based qHTS assay (AID 1671200). Note: nearly all actives have a fitted effect of over 50% in size. Note: potency is the fitted concentration of half-maximal effect. An outline of the steps:
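Fluorescence at 540 nm emission (480 nm excitation) was recorded kinetically for 2 min at 1-second intervals once the thallium-containing stimulus reached cells previously loaded with FluxOR II dye.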

The target of assay [7] is Cytochrome P450 3A4 (Homo sapiens) (UniProt P08684). The assay is described as follows: Cytochrome P450 Family 3 Subfamily A Member 4 (CYP3A4) small molecule antagonists: luciferase reporter qHTS assay (AID 1671201). Note: nearly all actives have a fitted effect of over 50% in size. Note: potency is the fitted concentration of half-maximal effect. An outline of the steps: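 qHTS, 1536-well. CYP3A4 + proluciferin substrate, cpd 10 min RT → NADPH regen 1 h RT → detection reagent 20 min → luminescence (RLU). Ketoconazole positive control.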
Chain of Cytochrome P450 3A4 (Homo sapiens) (P08684 whole entry, looked up): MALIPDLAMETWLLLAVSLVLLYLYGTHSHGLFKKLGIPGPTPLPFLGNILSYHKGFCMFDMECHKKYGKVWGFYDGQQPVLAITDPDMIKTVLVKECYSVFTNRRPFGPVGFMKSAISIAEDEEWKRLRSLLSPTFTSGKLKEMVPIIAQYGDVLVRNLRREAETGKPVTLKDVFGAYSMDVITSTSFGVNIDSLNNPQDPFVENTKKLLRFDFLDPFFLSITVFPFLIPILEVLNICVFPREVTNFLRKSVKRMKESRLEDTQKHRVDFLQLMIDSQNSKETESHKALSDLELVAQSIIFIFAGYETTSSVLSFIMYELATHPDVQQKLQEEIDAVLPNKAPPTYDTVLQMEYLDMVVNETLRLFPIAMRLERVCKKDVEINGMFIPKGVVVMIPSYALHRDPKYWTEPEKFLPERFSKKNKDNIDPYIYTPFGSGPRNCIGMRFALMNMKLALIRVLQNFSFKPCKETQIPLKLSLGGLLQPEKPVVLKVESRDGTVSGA

Assay [8] concerns the target Cytochrome P450 2D6 (Homo sapiens) (UniProt P10635). The assay is described as follows: Cytochrome P450 Family 2 Subfamily D Member 6 (CYP2D6) small molecule antagonists: luciferase reporter qHTS assay (AID 1671196). Note: nearly all actives have a fitted effect of over 50% in size. Note: potency is the fitted concentration of half-maximal effect. An outline of the steps: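 Test chemicals meet CYP2D6 plus proluciferin substrate (10 min, RT); NADPH regenerating solution then drives turnover for 1 h. Detection reagent halts the reaction; luminescence measured after 20 min.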

Records with an inconclusive call do not appear. Active and inactive are the calls of the source. Unless noted, calls come from the whole dose curve; as a rule, active = well fitted curve in the direction sought with a large enough effect in the repeat runs; inconclusive = weak or mixed curves; inactive = no such curve, though single readings can be large; an effect the other way counts as inactive or inconclusive.

Chain of Voltage-gated inwardly rectifying potassium channel KCNH2 (Homo sapiens) (Q12809 whole entry, looked up): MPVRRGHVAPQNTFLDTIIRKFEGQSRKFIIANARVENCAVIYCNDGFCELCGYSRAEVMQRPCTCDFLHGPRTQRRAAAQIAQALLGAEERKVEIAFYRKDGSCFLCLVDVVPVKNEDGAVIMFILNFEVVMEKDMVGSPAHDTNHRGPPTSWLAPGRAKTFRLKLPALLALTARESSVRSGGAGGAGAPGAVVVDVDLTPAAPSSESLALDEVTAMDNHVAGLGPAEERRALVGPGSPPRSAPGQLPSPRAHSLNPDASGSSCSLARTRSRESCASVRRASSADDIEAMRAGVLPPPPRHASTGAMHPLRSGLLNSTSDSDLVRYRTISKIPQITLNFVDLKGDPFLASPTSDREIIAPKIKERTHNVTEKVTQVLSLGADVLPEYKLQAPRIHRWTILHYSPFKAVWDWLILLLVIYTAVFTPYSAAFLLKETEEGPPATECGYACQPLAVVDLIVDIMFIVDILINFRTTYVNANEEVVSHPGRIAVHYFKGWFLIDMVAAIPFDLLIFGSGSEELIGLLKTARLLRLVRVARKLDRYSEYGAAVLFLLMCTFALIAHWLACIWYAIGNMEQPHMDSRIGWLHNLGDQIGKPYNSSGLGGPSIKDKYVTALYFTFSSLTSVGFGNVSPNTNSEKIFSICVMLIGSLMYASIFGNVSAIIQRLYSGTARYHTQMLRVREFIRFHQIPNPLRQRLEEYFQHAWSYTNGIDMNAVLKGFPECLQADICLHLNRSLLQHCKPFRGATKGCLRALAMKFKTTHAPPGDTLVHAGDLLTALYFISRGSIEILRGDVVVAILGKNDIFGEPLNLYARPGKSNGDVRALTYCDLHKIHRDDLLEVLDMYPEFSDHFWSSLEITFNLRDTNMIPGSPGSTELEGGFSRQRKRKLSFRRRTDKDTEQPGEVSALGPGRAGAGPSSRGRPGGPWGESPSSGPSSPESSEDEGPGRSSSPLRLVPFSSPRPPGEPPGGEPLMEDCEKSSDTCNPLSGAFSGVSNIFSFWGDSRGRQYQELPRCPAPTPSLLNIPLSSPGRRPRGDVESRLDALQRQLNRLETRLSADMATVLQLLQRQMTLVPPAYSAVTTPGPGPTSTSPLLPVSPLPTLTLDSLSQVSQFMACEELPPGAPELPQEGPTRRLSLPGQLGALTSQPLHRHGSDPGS
Chain of Acetylcholinesterase (Homo sapiens) (P22303 whole entry, looked up): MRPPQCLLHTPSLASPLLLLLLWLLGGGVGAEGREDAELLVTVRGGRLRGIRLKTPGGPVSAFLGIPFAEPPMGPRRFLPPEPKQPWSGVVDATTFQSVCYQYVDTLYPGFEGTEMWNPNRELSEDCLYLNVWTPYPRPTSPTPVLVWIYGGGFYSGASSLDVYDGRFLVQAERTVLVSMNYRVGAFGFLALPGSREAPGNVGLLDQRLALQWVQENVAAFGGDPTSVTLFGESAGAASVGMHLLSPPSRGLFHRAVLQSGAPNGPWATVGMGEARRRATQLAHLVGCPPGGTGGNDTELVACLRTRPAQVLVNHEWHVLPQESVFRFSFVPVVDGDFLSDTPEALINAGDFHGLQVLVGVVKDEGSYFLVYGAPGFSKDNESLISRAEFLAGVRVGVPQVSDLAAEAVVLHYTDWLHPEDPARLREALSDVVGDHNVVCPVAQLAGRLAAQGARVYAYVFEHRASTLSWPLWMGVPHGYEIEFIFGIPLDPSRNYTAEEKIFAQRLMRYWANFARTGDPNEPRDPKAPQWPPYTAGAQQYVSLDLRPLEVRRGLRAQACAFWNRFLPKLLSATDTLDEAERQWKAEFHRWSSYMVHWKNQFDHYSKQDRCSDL
Chain of Cytochrome P450 1A2 (Homo sapiens) (P05177 whole entry, looked up): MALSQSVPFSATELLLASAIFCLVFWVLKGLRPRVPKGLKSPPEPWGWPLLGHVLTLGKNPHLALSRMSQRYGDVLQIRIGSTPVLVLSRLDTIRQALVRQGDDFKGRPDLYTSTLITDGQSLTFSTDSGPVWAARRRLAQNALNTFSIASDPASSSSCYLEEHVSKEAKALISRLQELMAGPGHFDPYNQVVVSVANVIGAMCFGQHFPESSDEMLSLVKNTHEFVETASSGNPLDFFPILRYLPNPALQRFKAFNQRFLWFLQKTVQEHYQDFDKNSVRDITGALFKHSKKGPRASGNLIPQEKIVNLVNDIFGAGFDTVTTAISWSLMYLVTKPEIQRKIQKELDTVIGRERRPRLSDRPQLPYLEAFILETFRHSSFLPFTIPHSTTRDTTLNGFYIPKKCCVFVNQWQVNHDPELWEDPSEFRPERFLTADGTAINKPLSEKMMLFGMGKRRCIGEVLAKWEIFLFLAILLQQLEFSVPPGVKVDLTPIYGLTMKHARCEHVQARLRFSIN
Chain of Cytochrome P450 2C9 (Homo sapiens) (P11712 whole entry, looked up): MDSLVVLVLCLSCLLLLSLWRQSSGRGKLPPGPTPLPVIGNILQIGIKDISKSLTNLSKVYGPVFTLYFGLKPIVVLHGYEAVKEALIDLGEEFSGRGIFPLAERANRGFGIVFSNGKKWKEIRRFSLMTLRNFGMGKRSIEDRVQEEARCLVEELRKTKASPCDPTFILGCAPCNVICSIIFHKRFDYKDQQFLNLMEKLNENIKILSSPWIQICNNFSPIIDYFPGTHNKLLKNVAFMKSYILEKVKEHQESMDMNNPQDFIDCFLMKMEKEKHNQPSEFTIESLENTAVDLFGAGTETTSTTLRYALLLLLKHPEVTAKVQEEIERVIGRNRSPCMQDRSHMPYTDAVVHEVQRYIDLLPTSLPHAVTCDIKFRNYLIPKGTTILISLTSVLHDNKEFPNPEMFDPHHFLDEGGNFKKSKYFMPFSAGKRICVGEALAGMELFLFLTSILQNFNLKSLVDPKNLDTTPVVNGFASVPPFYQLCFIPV
Chain of Cytochrome P450 2C19 (Homo sapiens) (P33261 whole entry, looked up): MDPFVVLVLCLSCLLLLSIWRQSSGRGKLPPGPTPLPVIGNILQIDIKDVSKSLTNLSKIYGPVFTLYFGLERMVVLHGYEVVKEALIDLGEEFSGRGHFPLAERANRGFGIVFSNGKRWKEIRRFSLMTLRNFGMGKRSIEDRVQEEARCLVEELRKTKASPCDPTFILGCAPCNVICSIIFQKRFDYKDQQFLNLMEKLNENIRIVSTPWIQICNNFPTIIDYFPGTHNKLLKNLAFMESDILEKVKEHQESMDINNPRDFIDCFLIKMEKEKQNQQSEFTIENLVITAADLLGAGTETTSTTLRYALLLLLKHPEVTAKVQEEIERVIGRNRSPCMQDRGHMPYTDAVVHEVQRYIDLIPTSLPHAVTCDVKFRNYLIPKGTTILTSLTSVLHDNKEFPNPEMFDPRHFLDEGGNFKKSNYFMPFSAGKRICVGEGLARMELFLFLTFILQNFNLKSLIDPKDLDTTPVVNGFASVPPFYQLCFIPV
Chain of Cytochrome P450 2D6 (Homo sapiens) (P10635 whole entry, looked up): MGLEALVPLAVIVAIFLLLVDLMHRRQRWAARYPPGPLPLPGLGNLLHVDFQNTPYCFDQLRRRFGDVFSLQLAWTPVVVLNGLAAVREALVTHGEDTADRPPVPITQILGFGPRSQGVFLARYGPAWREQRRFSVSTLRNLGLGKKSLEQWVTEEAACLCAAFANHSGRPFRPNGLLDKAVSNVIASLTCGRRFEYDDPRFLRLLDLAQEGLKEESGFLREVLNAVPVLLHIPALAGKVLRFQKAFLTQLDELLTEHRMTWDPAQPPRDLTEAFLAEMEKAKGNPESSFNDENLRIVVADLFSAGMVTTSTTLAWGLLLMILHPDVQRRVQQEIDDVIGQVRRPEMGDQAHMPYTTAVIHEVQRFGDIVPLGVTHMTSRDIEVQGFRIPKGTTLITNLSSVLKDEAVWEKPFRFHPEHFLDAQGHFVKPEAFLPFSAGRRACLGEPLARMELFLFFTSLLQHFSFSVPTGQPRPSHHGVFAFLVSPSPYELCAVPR

As for `COC(=O)c1c(C(F)F)nc(C(F)(F)F)c(C2=NCCS2)c1CC(C)C`, the Potency entry in assay [1], in assay [2] and in assay [6] was “inactive” each time. Further, the Potency is 5.03 µM (active) in assay [3], 35.6 µM (active) in assay [4], 0.356 µM (active) in assay [5] and 2 µM (active) in assay [7].

As for `C=CC1CC=CCC1` (configuration not stated), the Potency entry in assay [1], in assay [2], in assay [8], in assay [4], in assay [6] and in assay [7] was “inactive” throughout.

`CCSC(=O)N(CC)C1CCCCC1`: the Potency entry in assay [1], in assay [2], in assay [8], in assay [5], in assay [6] and in assay [7] was “inactive” each time.

Take `COC(=O)C(c1ccccc1)C1CCCCN1` (configuration not stated): the Potency result in assay [1], in assay [2], in assay [5], in assay [6] and in assay [7] was “inactive” in each case. Besides, in assay [8], the Potency is 22.5 µM (active).

Regarding `O=C(Cc1ccccc1)OCc1ccccc1`, the Potency result in assay [1], in assay [2], in assay [6] and in assay [7] was “inactive” each time. The figures for the Potency in assay [3] and in assay [5] were 10.1 µM (active) and 18 µM (active), respectively.

With `COC(=O)C(C)Oc1ccc(Oc2ccc(Cl)cc2Cl)cc1` (configuration not stated), the Potency result in assay [1], in assay [2], in assay [8] and in assay [7] was “inactive” throughout. Besides, the Potency is 31.7 µM (active) in assay [4] and 38.9 µM (active) in assay [6].

In the case of `Cc1ncc(CNC(=O)N(CCCl)N=O)c(N)n1`, the Potency entry in assay [1], in assay [2], in assay [8], in assay [6] and in assay [7] was “inactive” throughout.

Take `CCCCOC(=O)c1ccccc1C(=O)O`: the Potency entry in assay [1], in assay [2], in assay [8], in assay [5], in assay [6] and in assay [7] was “inactive” in each case.

For `Cc1cnc[nH]1`, the Potency entry in assay [1], in assay [2] and in assay [6] was “inactive” each time. In addition, the Potency in assay [8] is 34.2 µM (active).

Turning to `CCOC(=O)C1(c2ccccc2)CCN(CCc2ccc(N)cc2)CC1`, the Potency result in assay [1], in assay [2] and in assay [5] was “inactive” each time. The results for the Potency in assay [8] and in assay [6] were 3.47 µM (active) and 19 µM (active), respectively.

As to `CCCCC(=O)Cl`, the Potency entry in assay [1], in assay [2], in assay [3], in assay [4], in assay [6] and in assay [7] was “inactive” in each case.

`CCOC(=O)/C=C(C)/C=C/C[C@@H](C)CCCC(C)C`: the Potency entry in assay [1] and in assay [2] was “inactive” throughout. Also, the Potency is 28.3 µM (active) in assay [3] and 15.9 µM (active) in assay [4].

For `N#CC(CCc1ccc(Cl)cc1)(Cn1cncn1)c1ccccc1` (configuration not stated), the Potency result in assay [1] and in assay [2] was “inactive” each time. The Potency in assay [3] is 0.2 µM (active); in assay [4], 2.24 µM (active); in assay [5], 31.7 µM (active); in assay [6], 21.9 µM (active); in assay [7], 0.0633 µM (active).

Take `CC(C(O)c1ccccc1)N(C)C/C=C/c1ccccc1` (configuration not stated): the Potency entry in assay [1], in assay [2] and in assay [7] was “inactive” throughout. The Potency in assay [8] was 0.0871 µM (active); in assay [6] it was 10.7 µM (active).

Consider `OCCBr`, for which the Potency entry in assay [1], in assay [2], in assay [3], in assay [4], in assay [6] and in assay [7] was “inactive” in each case.

Turning to `COc1cc2c(cc1OC)[C@@]13CCN4CC5=CCO[C@H]6CC(=O)N2[C@H]1[C@H]6[C@H]5C[C@H]43`, the Potency result in assay [1], in assay [2], in assay [3], in assay [4] and in assay [5] was “inactive” throughout.

Regarding `Cc1cc(C)nc(Nc2ccccc2)n1`, the Potency entry in assay [1], in assay [2], in assay [8], in assay [6] and in assay [7] was “inactive” throughout. The Potency in assay [5] was 6.33 µM (active).

Regarding `COP(=S)(OC)Oc1ccc(S(N)(=O)=O)cc1`, the Potency result in assay [1], in assay [2] and in assay [6] was “inactive” throughout. Further, the figures for the Potency in assay [3] and in assay [4] were 1.38 µM (active) and 3.47 µM (active), respectively.

`COC(=O)C1=CCCN(C)C1`: the Potency result in assay [1], in assay [2], in assay [3], in assay [4], in assay [5] and in assay [6] was “inactive” each time. The Potency entry in assay [7] was “inactive”.

As for `COc1cc(OC)nc(NC(=O)NS(=O)(=O)c2ncccc2OCC(F)(F)F)n1`, the Potency result in assay [1], in assay [2], in assay [8], in assay [6] and in assay [7] was “inactive” throughout.

Take `O=C(O)C(Br)CBr` (configuration not stated): the Potency entry in assay [1], in assay [2], in assay [6] and in assay [7] was “inactive” in each case. Further, the Potency was 36.2 µM (active) in assay [8] and 64.4 µM (active) in assay [5].

As for `O=[N+]([O-])c1ccc(CBr)cc1`, the Potency result in assay [1], in assay [2], in assay [8], in assay [4], in assay [6] and in assay [7] was “inactive” each time.

For `CC(C)CP(=S)(S)CC(C)C`, the Potency entry in assay [1], in assay [2], in assay [5] and in assay [6] was “inactive” in each case. In addition, the Potency in assay [3] was 56.4 µM (active); in assay [4], 31.7 µM (active); in assay [7] it was 35.6 µM (active).

Turning to `CCC(Cl)[N+](=O)[O-]` (configuration not stated), the Potency result in assay [1], in assay [2], in assay [3], in assay [4], in assay [6] and in assay [7] was “inactive” throughout.

Regarding `C1CCC(C2CCCCC2)CC1`, the Potency entry in assay [1], in assay [2], in assay [8], in assay [4], in assay [6] and in assay [7] was “inactive” each time.

In the case of `CCCCc1ccc(O)cc1`, the Potency entry in assay [1], in assay [2], in assay [8], in assay [6] and in assay [7] was “inactive” each time.

As for `CC1=NNC(=O)N(/N=C/c2cccnc2)C1`, the Potency entry in assay [1], in assay [2], in assay [8], in assay [6] and in assay [7] was “inactive” throughout. Besides, in assay [5], the Potency was 35.6 µM (active).

For `Cc1cc(C)c(C(=O)P(=O)(C(=O)c2c(C)cc(C)cc2C)c2ccccc2)c(C)c1`, the Potency result in assay [1], in assay [2] and in assay [6] was “inactive” throughout. Moreover, the Potency in assay [3] is 35.6 µM (active); in assay [4], 35.6 µM (active); in assay [5] it was 71 µM (active); in assay [7] it was 25.2 µM (active).

With `CC(=O)Nc1cc([As](=O)(O)O)ccc1O`, the Potency entry in assay [1], in assay [2], in assay [3], in assay [4], in assay [5] and in assay [6] was “inactive” throughout. In addition, the Potency entry in assay [7] was “inactive”.

As for `CCC(C)(C)c1cc(-n2nc3ccccc3n2)c(O)c(C(C)(C)CC)c1`, the Potency entry in assay [1], in assay [2] and in assay [6] was “inactive” in each case. Further, the Potency in assay [8] is 25.6 µM (active); in assay [5] it was 36.1 µM (active).

`CC(C)CC(N(C)C)C1(c2ccc(Cl)cc2)CCC1` (configuration not stated): the Potency in assay [8] is 4.36 µM (active). Besides, the Potency result in assay [4] and in assay [5] was “inactive” each time.
